# Experimental data as given in PubChem BioAssay (NCATS).
# Results filed as inconclusive are left out. Active and inactive are the calls of the source. The call rests on the fitted dose curve; in most records, active means well fitted cell-killing curve with a large enough effect; inconclusive means small, poorly fitted or top-dose-only effect, or effect the other way; inactive means no such curve, though single readings can be large or run the other way.
# Assay: Viability qHTS for spleen associated tyrosine kinase inhibitor (SYKi) drug resistant MV4-11 cells (AID 1963824); further: nearly all actives have a fitted effect of over 35% in size
# Details: SYKi-resistant MV4-11 viability, CellTiter-Glo, 72 h; series mostly up to 45 µM
# Procedure, shortened: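 SYK-inhibitor-resistant MV4-11 AML cells were seeded at 500 per well onto compound and cultured 72 hours (37 °C, 5% CO2). CellTiter-Glo was then added, and after 10 min at room temperature, luminescence gave viability.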
# Potency means the concentration at half of the fitted maximal effect.
row,Structure (SMILES),Potency
1,CC(C)CCCCC(=O)N[C@@H](CO)C(=O)N[C@@H](CC(C)C)C(=O)[C@@]1(CO)CO1,7.31 µM (active)
2,CCOc1ccc(-c2cc(NC(=O)c3c(F)cccc3F)c(C(=O)O)s2)cc1,inactive
3,Nc1ccn([C@H]2O[C@@H](CO)[C@H](O)[C@H]2O)c(=O)n1,1.46 µM (active)
4,Cc1ccc2[nH]c(=O)c(C3=NN(C(=O)CCC(=O)O)C(c4ccc(Br)cc4)C3)c(-c3ccccc3)c2c1 (configuration not stated),23.1 µM (active)
5,CC(C)CC1NC(=O)C2CC3(O)c4ccccc4NC3N2C1=O (configuration not stated),inactive
6,Cn1cnc(-c2nccc3c(=O)[nH]c(OCCCC(F)(F)F)nc23)c1,9.2 µM (active)
7,C=C1[C@H](OC(C)=O)[C@H]2[C@@H](OC(C)=O)[C@](C)(OC(C)=O)C[C@]2(OC(C)=O)C(=O)[C@H](C)/C=C/C(C)(C)C(=O)[C@H](OC(=O)C(C)C)[C@H]1OC(C)=O,inactive
8,COc1cc(C(CO)CO[C@@H]2O[C@H](CO)[C@@H](O)[C@H](O)[C@H]2O)ccc1O (some centres not stated),inactive
9,CC(=O)O[C@@H]1[C@@H](OC(=O)/C=C/c2ccccc2)[C@H](C)O[C@@H](O[C@H]2[C@@H]3C=CO[C@@H](O[C@@H]4O[C@H](CO)[C@@H](O)[C@H](O)[C@H]4O)[C@@H]3[C@@]3(CO)O[C@@H]23)[C@@H]1OC(C)=O,inactive
10,Oc1ccc([C@H]2COc3cc(O)ccc3C2)cc1,13 µM (active)
11,Cn1nccc1-c1ccccc1Oc1ccc(S(=O)(=O)Nc2nccs2)cc1C#N,13 µM (active)
12,C[C@@]1(O)[C@H](O)[C@@H](CO)O[C@H]1n1ccc(N)nc1=O,13 µM (active)
13,O=C(O)c1ccc2c3c1cccc3c(=O)n1c3ccccc3nc21,inactive
14,Cc1noc(-c2ccc(-c3ccc(CC(=O)O)cc3)cc2)c1NC(=O)O[C@H](C)c1ccccc1Cl,20.6 µM (active)
15,Cc1ccc(C)c(-c2cc(C(F)(F)F)nn2-c2ccc(S(N)(=O)=O)cc2)c1,14.6 µM (active)
16,COc1cccc(N2CCN(C3=Nc4c(F)cccc4[C@H](CC(=O)O)N3c3cc(C(F)(F)F)ccc3OC)CC2)c1,18.4 µM (active)
17,C=C[C@](C)(CC/C=C(\C)C(=O)O)O[C@@H]1OC[C@H](O)[C@H](O)[C@H]1O,inactive
18,CC(=O)O[C@@H]1CC(C)=C2[C@H]1[C@H](C)CC[C@H]2/C=C(\C)C(=O)O,16.4 µM (active)
19,O=S(=O)(Nc1ccc(C(O)(C(F)(F)F)C(F)(F)F)cc1)c1cccs1,16.4 µM (active)
20,Cc1nc2cc(C(=O)NCc3ccccn3)nn2c(C)c1Cc1cccc(Cl)c1,20.6 µM (active)
21,C=C(C)C(=O)OC1C(OC(C)=O)/C(C=O)=C\CC/C(CO)=C/C2OC(=O)C(=C)C21 (configuration not stated),2 µM (active)
22,CC1=C2CC(C)(C)CC2C(O)C2=C(C1)C(=O)OC2O (configuration not stated),inactive
23,CC1OC2OC(=O)C3(C)CC4=C(CO)C5=C(CC(=O)C4(C)C(C1=O)C23)C(C)(C)OC(=O)C5 (configuration not stated),inactive
24,O=C(NCc1ccc(OC(F)(F)F)cc1)C1c2ccccc2C(=O)N1C1CCOCC1 (configuration not stated),inactive
25,COc1cc2c(cc1OC)CC(=O)N(CCCNC[C@H]1Cc3cc(OC)c(OC)cc31)CC2,16.4 µM (active)
26,Fc1ccc(C(c2ccc(F)cc2)N2CCN(C/C=C/c3ccccc3)CC2)cc1,21.1 µM (active)
27,Cn1cc(C2=C(c3cn(CCCSC(=N)N)c4ccccc34)C(=O)NC2=O)c2ccccc21,0.411 µM (active)
